D3 antag = qHTS of D3 Dopamine Receptor Antagonist: qHTS; max response, negative = inhibition, %; hit rate 2.5% among 360,000; D(3) dopamine receptor (Homo sapiens), P35462; AID 652054, 2013; D3R cells, DiscoveRx beta-arrestin luminescence, antagonist mode; stronger effect = lower value; in the data active = max response below about -50%; inconclusive = no clear call, values can overlap the other calls; also: % is scaled to controls: 0 for no effect and ±100 for the full control effect
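Cells plated overnight at 1500 cells/well, then exposed to library compounds with dopamine controls for 90 minutes at 37 degrees C. DiscoveRx reagent added for 30–60 minutes at room temperature; luminescence read, quantitative HTS format.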
uPA generation = qHTS for Inhibitors of Cell Surface uPA Generation | cell surface uPA generation assay, qHTS | Potency, µM (highest dose often 38.3 µM), inactives show at the highest dose activity change, negative = inhibition, usual class: inhibitors | hit rate 0.31% among 330,000; active = well fitted inhibition curve with a large enough effect; inconclusive = small, poorly fitted or top-dose-only effect; inactive = no such curve, though single readings can be large or run the other way; tested in mouse RAW 264.7 cells; also: potency is read from the fitted curve at half-maximal effect; % is scaled to controls: 0 for no effect and ±100 for the full control effect; nearly all actives have a fitted effect of over 55% in size
RGS4 inh = Inhibitors of Regulator of G Protein Signaling (RGS) 4: qHTS | Regulator of G-protein signaling 4 (Homo sapiens), P49798 | Transcreener GDP fluorescence polarization, RGS4-accelerated GTP hydrolysis | Potency, µM (doses to about 114 µM), for inactives: at the highest dose activity change, negative = inhibition, most hits filed as inhibitors | hit rate 0.039% among 390,000; active = well fitted inhibition curve with a large enough effect; inconclusive = small, poorly fitted or top-dose-only effect; inactive = no such curve, though single readings can be large or run the other way; also: potency is read from the fitted curve at half-maximal effect; % is scaled to controls: 0 for no effect and ±100 for the full control effect; nearly all actives have a fitted effect of over 75% in size
Target sequence (P49798 whole entry, looked up): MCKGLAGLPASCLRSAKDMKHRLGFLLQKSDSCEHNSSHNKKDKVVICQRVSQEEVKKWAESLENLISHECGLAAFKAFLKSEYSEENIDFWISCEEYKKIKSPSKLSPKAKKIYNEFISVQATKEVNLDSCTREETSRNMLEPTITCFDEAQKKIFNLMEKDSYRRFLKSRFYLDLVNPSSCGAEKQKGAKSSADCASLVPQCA
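MLSMR compounds (23 nl, pin-transferred) preincubated 10 min at room temperature with a 500nM (2x) first reagent, then RGS4 at 900nM (2x) plus Transcreener GDP mix added; fluorescence polarization (620/688 nm) read before and after 90 min at 30 °C.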
DRD3 agonist = qHTS of D3 Dopamine Receptor Agonist: qHTS; D(3) dopamine receptor (Homo sapiens), P35462; AID 652048, 2013; max activation, %; D3R DiscoveRx beta-arrestin cells, luminescence, 90 min; hit rate 0.58% among 410,000; in the data active = max activation above about 30%; also: 0% is about no effect
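Agonist mode: compounds and dopamine controls were applied to plated cells for 90 min at 37 degrees C after an overnight attachment at 1500 cells/well. Luminescent read-out followed 30 - 60 minutes at room temperature with DiscoveRx detection reagent.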
The depositor's hits bear a star; [ ] = remark or other dose. Most compounds without a hit are left out; they make up all but 3.1% or so of the library.

How did COc1ccc(-c2cc(C(=O)NCc3ccccc3)c3c(-c4ccccc4)[nH]nc3n2)cc1 do in these assays?
RGS4 inh: 8.5%; DRD3 agonist: 0.2

How did CCCCn1nnc(NC(=O)c2ccc(-c3cccc(Cl)c3)o2)n1 do in these assays?
D3 antag: -86.2*; uPA generation: -3.0%; RGS4 inh: 10.4%; DRD3 agonist: -3.9

What do the screens show for `CCCCCCSc1ccc([C@H]2N[C@@](Cc3ccccc3)(C(=O)OC)[C@H]3C(=O)N(C)C(=O)[C@@H]23)cc1`?
D3 antag: -51.3*; uPA generation: inconclusive; RGS4 inh: 4.0%; DRD3 agonist: -6.3

How did Cc1cc(C(=O)CCl)c(C)n1CCc1ccc(F)cc1 do in these assays?
D3 antag: -17.1; uPA generation: -11.3%; RGS4 inh: -29.9%; DRD3 agonist: -0.4

Results for COc1ccc(CNC(=O)c2ccc(-c3nc(CSc4ccccc4)c(C)o3)cc2)c(OC)c1 ?
RGS4 inh: -19.7%; DRD3 agonist: 0.1

How did O=C(COc1ccc(F)cc1)NCCN1CCCC1 do in these assays?
D3 antag: -57.0*; uPA generation: -3.1%; RGS4 inh: -6.3%; DRD3 agonist: -15.3

Results for Cn1c(CCN2CCN(c3ccccn3)CC2)nc2cc(NC(=O)COc3ccc(Cl)cc3)ccc21 ?
D3 antag: -27.1; uPA generation: inconclusive; RGS4 inh: -9.1%; DRD3 agonist: 7.2

How did Cc1nc2ccccc2n1Cc1ccc(Br)cc1 do in these assays?
D3 antag: 10.6; uPA generation: -0.8%; RGS4 inh: -1.7%; DRD3 agonist: -1.8

What do the screens show for `CCCC(=O)c1c[nH]c(C(=O)NCc2cccnc2)c1`?
D3 antag: -88.2*; uPA generation: -5.8%; RGS4 inh: -2.1%; DRD3 agonist: -12.2

How did O=P(O)(O)OC(CO)CO do in these assays?
DRD3 agonist: 6.8

How did CCN1CCN(C(c2ccccc2)c2nnnn2Cc2ccc(OC)cc2)CC1 (configuration not stated) do in these assays?
D3 antag: -13.9; uPA generation: -16.3%; RGS4 inh: 36.4%; DRD3 agonist: -9.3

Results for O=C(NCc1ccc(Cl)cc1)C1CCN(c2nn3cc(-c4ccc(F)cc4)nc3s2)CC1 ?
RGS4 inh: 7.2%; DRD3 agonist: 5.8

How did Cc1ccc(N2CC(NC(=O)c3ccc(S(=O)(=O)N4CCCC4)cc3)CC2=O)cc1 (configuration not stated) do in these assays?
RGS4 inh: -0.7%; DRD3 agonist: 8.1

What do the screens show for `Clc1ccc2c(c1)C(N1CCNCC1)=Nc1ccccc1O2`?
D3 antag: -117.4*; uPA generation: -15.8%; RGS4 inh: -14.4%[56.9 µM]; DRD3 agonist: -85.0

What do the screens show for `COc1ccc(C(CNC(=O)c2ccc(C)c(S(=O)(=O)Nc3ccccc3OC)c2)N2CCCC2)cc1` (configuration not stated)?
D3 antag: -92.9*; uPA generation: -6.4%; RGS4 inh: -15.4%; DRD3 agonist: -23.4

Results for CCOC(=O)c1c(-c2ccc(C)cc2)csc1NC(=O)c1cc(=O)c2cc(C)ccc2o1 ?
RGS4 inh: inconclusive; DRD3 agonist: -6.3

How did COc1ccc(C(CNC(=O)C(C)(C)Oc2ccc(Cl)cc2)N2CCOCC2)cc1 (configuration not stated) do in these assays?
D3 antag: -74.9*; uPA generation: 5.2%; RGS4 inh: -37.9%; DRD3 agonist: -27.8

Results for CCC(Sc1nnc2c3ccccc3n(CC)c2n1)C(=O)Nc1ccc(NC(C)=O)cc1 (configuration not stated) ?
RGS4 inh: 17.1%; DRD3 agonist: 1.8

How did COC(=O)c1ccc(CN2CCC(CO)(Cc3cccc(OC)c3)CC2)cc1 do in these assays?
D3 antag: -79.8*; uPA generation: 13.4%; RGS4 inh: -12.6%; DRD3 agonist: -9.0

What do the screens show for `CCOc1ccc(-c2nn3c(-c4cc(-c5ccccc5)n[nH]4)nnc3s2)cc1`?
RGS4 inh: 34.6%

How did Cc1ccc2c(Cl)cc(Cl)c(O)c2n1 do in these assays?
D3 antag: -110.4*; uPA generation: 0.0%; RGS4 inh: 21.4%; DRD3 agonist: -18.1

How did CN(C)c1ccc(C(=O)c2ccc(O)cc2O)cc1 do in these assays?
D3 antag: -21.1; uPA generation: -0.6%; RGS4 inh: 3.6%[11.4 µM]; DRD3 agonist: -3.8

Results for O=C1NC(=S)N/C1=C/c1cc([N+](=O)[O-])ccc1O ?
D3 antag: -106.5*; uPA generation: -5.0%; RGS4 inh: -52.4%; DRD3 agonist: -4.8

Source: PubChem BioAssay (National Center for Advancing Translational Sciences (NCATS))
